DAT uptake mod: changed human dopamine transporter uptake under cocaine IC80. Q01959. B-score at 10 µM. actives 1.3% (n = 110,000). LLC-PK1 hDAT cells, [14C]-dopamine uptake with cocaine IC80; actives deviate in either direction;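 active = Z score or B-score, a plate-position-corrected score, falls beyond the plate's 99.7% confidence bounds, in either direction; inactive = both scores lie inside the 99.7% bounds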;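 note: scored against the spread of the other compound wells on the same plate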
PLAP act: human PLAP activation | activation fold at 20 µM | purified PLAP enzyme, luminescent substrate read-out; stronger effect = higher value | actives 1.2% (n = 96,000) | P05187; in the data active = activation fold above about 2
Target sequence (P05187 whole entry, looked up): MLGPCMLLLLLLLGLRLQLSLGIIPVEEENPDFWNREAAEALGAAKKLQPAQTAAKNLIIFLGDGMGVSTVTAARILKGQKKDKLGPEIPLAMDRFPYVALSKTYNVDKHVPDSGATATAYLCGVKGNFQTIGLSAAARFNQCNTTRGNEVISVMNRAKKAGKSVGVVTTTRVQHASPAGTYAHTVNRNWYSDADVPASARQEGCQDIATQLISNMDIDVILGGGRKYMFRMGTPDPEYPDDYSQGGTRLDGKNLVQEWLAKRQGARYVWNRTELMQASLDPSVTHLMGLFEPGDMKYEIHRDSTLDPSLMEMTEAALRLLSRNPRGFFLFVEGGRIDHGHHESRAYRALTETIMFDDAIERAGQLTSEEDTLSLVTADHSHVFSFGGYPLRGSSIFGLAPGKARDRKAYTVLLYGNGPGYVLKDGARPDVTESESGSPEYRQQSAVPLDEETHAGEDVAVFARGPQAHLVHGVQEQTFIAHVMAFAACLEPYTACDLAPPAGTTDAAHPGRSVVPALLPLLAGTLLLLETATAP
PostGolgi ctrl: inhibits growth of the yeast control strain; efflux-deficient yeast background strain, growth absorbance A615, 16 h; inhibition, % at 10 µM; actives 5% (n = 98,000); AID 738
Cav32 inh: inhibitors of human Cav3.2 T-type calcium channel | B-score at 10 µM | Cav3.2-expressing cells, Fluo-4 calcium fluorescence FDSS; stronger effect = lower value | actives 4% (n = 100,000) | O95180;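 active = single-dose well whose peak fluorescence ratio is a statistical outlier from its plate by either plate-standardised score or position-corrected B-score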
PostGolgi yeast: growth inhibition of a yeast mutant, post-Golgi transport screen; post-Golgi transport phenotypic cell assay; inhibition, % at 10 µM; actives 0.9% (n = 98,000);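 note: yeast cells grown in 1536-well plates; yeast grown about 18 h at 30C before absorbance read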
* hit, by the source's call; · = not tested or not shown. The list is not random: actives were taken first. Their share in the collection is about 9.6%. Cut-off read from the data, not from the text of the source, unless noted: active = inhibition above about 30%; inactive = the rest.

SMILES | DAT uptake mod | PLAP act | PostGolgi ctrl | Cav32 inh | PostGolgi yeast
CC(C)C(=O)N1CCN(c2nc(-c3ccccc3)c3c(c2C#N)CCCC3)CC1 | -0.31 | 1.6 | 22 | -5.3* | 6
CCN(CC)c1ccc(-c2nn3c(-c4cccnc4)nnc3s2)cc1 | -0.63 | 1.7 | 39* | · | -14
CCO/N=C(\C)c1c(O)c(CC)c(-c2ccccc2)n(-c2ccccc2)c1=O | 2.7* | · | · | -3.9* | ·
Cc1nc(NC(=O)c2ccco2)sc1-c1csc(Nc2ccc(Cl)cc2)n1 | 2.2 | 1 | 39* | 0.2 | -7
COc1ccccc1N1CCN(CC(O)c2ccc3cc[nH]c3c2)CC1 (stereo not given) | -1.2 | 0.9 | 7 | -5.6* | 39*
CN(C)c1nc2n(c(=S)n1)CCS2 | 0.054 | 0.8 | 4 | -0.32 | 0
Cc1cc(C)c(O)c(-c2cc(C(=O)NCc3ccccc3)[nH]n2)c1 | -0.48 | 1.1 | 32* | -1.1 | -16
N#Cc1nc(COc2cccc(Cl)c2)oc1NCc1ccco1 | -1.1 | 1 | 33* | -1.9 | 25
COc1ccc(S(=O)(=O)NNC(=O)C2Cc3c(ccc4ccccc34)O2)cc1 (stereo not given) | 1.1 | 1.1 | 17 | -0.72 | -1
Cc1cc(NC(=O)CCCSc2nc(-c3ccco3)cc(C(F)(F)F)n2)n(-c2ccccc2)n1 | 2.5 | · | · | -4.3* | ·
COC(=O)C1=C(O)/C(=C\c2ccc(O)c(OC)c2)N=C1C | -0.8 | 0.4 | 12 | -0.6 | -8
C=CCn1c(SCc2cc(=O)n3ccsc3n2)nc2sc(C)c(C)c2c1=O | -1.2 | 0.9 | · | 1.4 | ·
C=CCNC(=S)NCC=C | 0.17 | · | · | 0.011 | ·
Cc1ncsc1CCSc1nc2ccccc2c(=O)n1C | 0.61 | 1 | 14 | -1.7 | 23
COc1ccccc1NC(=O)N(Cc1ccco1)Cc1cc2ccc(C)c(C)c2[nH]c1=O | 2.6* | 1.6 | 41* | -6.7* | 11
CC1(C)Cc2c(cnn2-c2ccccc2)C(=O)/C1=N\NC(=O)c1ccccc1O | -0.66 | 1 | 27 | -1.8 | 2
Cc1ccc(CNC(=O)c2sccc2-n2cccc2)cc1 | 0.43 | 0.6 | 30* | -4.1 | 16
COCCn1c(SCc2ccc(C(=O)OC)o2)nc2cc(Cl)ccc2c1=O | 0.26 | 1.6 | 25 | -3.9* | -12
Cn1nccc1C(=O)OCC(=O)Nc1nc(-c2ccccc2)cs1 | -0.53 | 0.9 | -8 | -3.8* | 8
CCN(CCNC(=O)c1ccc2nc(-c3ccccc3NC(C)=O)c(=O)[nH]c2c1)c1ccccc1 | 0.94 | 1.2 | 15 | 0.71 | 1
Cc1ccc(OCc2nnc(SCC(=O)c3cccs3)n2-c2ccccc2)cc1C | -0.62 | 1 | 19 | -4.7 | 1
CCCC(=O)N1CCN(c2ccc([N+](=O)[O-])c(NC(C)c3ccccc3)c2)CC1 (stereo not given) | -0.089 | 1.2 | 19 | -6.3* | 5
CC(C)(C)C(=O)c1no[n+]([O-])c1/C(=N/O)C(C)(C)C | -0.84 | 1.2 | 23 | -7.9* | -8
Cc1ccc(C(=O)N2CCSCC2)cc1 | -0.67 | 0.8 | 24 | 0.8 | -11
CC1CCN(CC(O)COC2CCC(C(C)(C)C)CC2)CC1 (stereo not given) | -0.052 | 1.6 | 98* | -0.43 | 97*
SMILES | DAT uptake mod | PLAP act | PostGolgi ctrl | Cav32 inh | PostGolgi yeast
COc1ccc(-c2[nH]ncc2/C=C(/C#N)C(=O)NC2CCCCCC2)cc1 | 2.8* | 1.1 | 50* | -0.78 | 10
CCOC(=O)C1=C(C)NC(=S)N(C(C)=O)C1c1ccc(Cl)cc1 (stereo not given) | 0.053 | · | · | -5.5* | ·
Cc1cc(=O)n2[nH]c(SCc3ccccc3)nc2n1 | -0.31 | 0.8 | -4 | 0.27 | -5
O=C(Nc1ccccc1)N1CCN(Cc2ccc3c(c2)OCO3)CC1 | 0.6 | 0.9 | 3 | -5.5* | 2
C(/C=C/C=C/Nc1ccccc1)=Nc1ccccc1 | 0.55 | 0.8 | 3 | -5* | 6
COc1ccc([C@H]2/C=C\CN(S(=O)(=O)c3ccc4ccccc4c3)[C@@H](C)C(=O)N2Cc2ccc(F)cc2)cc1 | 0.62 | · | · | -2.1 | ·
Cc1ccc2cc(CN(Cc3ccco3)C(=O)c3ccccc3)c(=O)[nH]c2c1C | 0.23 | 0.8 | 7 | 0.015 | 9
O=C(Nc1ccc(Cl)cn1)C1CCCN1S(=O)(=O)c1ccc(Cl)cc1 (stereo not given) | -0.84 | 0.9 | 19 | -0.72 | 20
CC1CCC2(CC1)NC(=O)c1ccccc1O2 (stereo not given) | 0.35 | 0.9 | 13 | -0.73 | 16
Cc1cc(CN2CCN(CCC#N)CC2)c(O)c(C2(C)CCCCC2)c1 | -0.62 | 1.2 | 59* | -0.95 | -2
COc1ccccc1Oc1ccc(S(=O)(=O)NCc2ccccn2)cc1 | -0.33 | 1.7 | 15 | 0.44 | -1
O=C(/C=C/c1ccc([N+](=O)[O-])cc1)NCCSc1ccccc1 | -0.17 | 0.7 | -5 | -3.8* | -7
CCOC(=O)c1c(CN2CCCCC2C)oc2ccc(OC)cc12 (stereo not given) | 0.44 | 1.4 | -1 | -1.4 | 30*
O=[N+]([O-])c1ccc(N2N=C(c3ccco3)CC2c2ccccc2)cc1 (stereo not given) | -0.32 | 0.9 | 31* | -5* | 3
COc1ccc(NC(=S)NCCc2ccccc2)c(OC)c1 | -0.007 | 0.9 | 6 | -0.03 | -5
CC(C)(C)c1ccc(CN2C3=NCCCN3c3ccccc32)cc1 | 0.94 | · | · | -6.3* | ·
CCN1CCCC1CN(Cc1cc2ccc(C)c(C)c2[nH]c1=O)C(=O)Nc1ccccc1OC (stereo not given) | 1.5 | 1.5 | -7 | 0.77 | -7
O=C(Nc1ccc(CN2CCOCC2)cc1)c1cc2ccccc2o1 | 1.3 | 1.6 | 23 | 2 | 38*
CCCCNc1oc(-c2cccs2)nc1S(=O)(=O)c1ccccc1 | 1.5 | 0.9 | -1 | -3.3* | -8
O=C(Nc1nnc(C23CC4CC(CC(C4)C2)C3)s1)c1ccc(N2C(=O)CCC2=O)cc1 | 0.38 | 1 | 15 | 0.01 | -14
Cc1ccc(C)c(C(=O)NCc2ccncc2)c1 | -1.2 | 1.1 | -3 | 0.4 | 35*
CN(C)/C=N/C(=S)Nc1ccc(Br)cc1F | 0.5 | 1.1 | 15 | 1.1 | 1
CC1CCCN(c2nc3c(c(=O)[nH]c(=O)n3C)n2CCCc2ccccc2)C1 (stereo not given) | 0.54 | 1.5 | 35* | -5.6* | 3
CCCCCCn1c(C(C)NC(=O)c2ccco2)nc2ccccc21 (stereo not given) | -0.42 | 1.7 | 14 | -10* | 3
CCOC(=O)C1=C(N)OC2=C(C(=O)CCC2)C1c1ccc(C)s1 (stereo not given) | 1.2 | 1.2 | 1 | -0.16 | -4
COc1ccc(Cn2nnnc2C(c2cccs2)N2CCCCCC2)cc1 (stereo not given) | -1.6 | 1.3 | 18 | -4.1* | 3
COc1ccc(CN(C(=O)CSc2nnc(-c3c[nH]c4ccccc34)o2)c2ccc(F)cc2)cc1OC | -0.82 | · | · | -0.12 | ·
O=C(NCc1ccccn1)c1cn(CCc2ccccc2)nn1 | -0.02 | 1.1 | 9 | 0.58 | 3

Screening data deposited in PubChem BioAssay by several laboratories.
